In ChEMBL document CHEMBL3988442, “University of Dundee, Small-Polar-MMV Screening Library” (2021):
For part of these data: Entries with a potency or affinity are not part of this list.

Experiments:
Set-up in all cases: scale not given: direction of the effect not stated beside the values
[1] = biological target: Protein translocase subunit SecA (Escherichia coli (strain K12)) (UniProt P10408); test: Assay to Identify E. coli SecA ATPase Inhibitors; format: functional; conditions: 30 µM
[2] = biological target: T1, Ubiquitin-activating enzyme e1, putative (Leishmania donovani (strain BPK282A1)) (UniProt E9BSI1); test: Leishmania donovani Ubiquitin Activating Enzyme (LdE1); format: functional; conditions: 30 µM
T1 sequence (whole entry): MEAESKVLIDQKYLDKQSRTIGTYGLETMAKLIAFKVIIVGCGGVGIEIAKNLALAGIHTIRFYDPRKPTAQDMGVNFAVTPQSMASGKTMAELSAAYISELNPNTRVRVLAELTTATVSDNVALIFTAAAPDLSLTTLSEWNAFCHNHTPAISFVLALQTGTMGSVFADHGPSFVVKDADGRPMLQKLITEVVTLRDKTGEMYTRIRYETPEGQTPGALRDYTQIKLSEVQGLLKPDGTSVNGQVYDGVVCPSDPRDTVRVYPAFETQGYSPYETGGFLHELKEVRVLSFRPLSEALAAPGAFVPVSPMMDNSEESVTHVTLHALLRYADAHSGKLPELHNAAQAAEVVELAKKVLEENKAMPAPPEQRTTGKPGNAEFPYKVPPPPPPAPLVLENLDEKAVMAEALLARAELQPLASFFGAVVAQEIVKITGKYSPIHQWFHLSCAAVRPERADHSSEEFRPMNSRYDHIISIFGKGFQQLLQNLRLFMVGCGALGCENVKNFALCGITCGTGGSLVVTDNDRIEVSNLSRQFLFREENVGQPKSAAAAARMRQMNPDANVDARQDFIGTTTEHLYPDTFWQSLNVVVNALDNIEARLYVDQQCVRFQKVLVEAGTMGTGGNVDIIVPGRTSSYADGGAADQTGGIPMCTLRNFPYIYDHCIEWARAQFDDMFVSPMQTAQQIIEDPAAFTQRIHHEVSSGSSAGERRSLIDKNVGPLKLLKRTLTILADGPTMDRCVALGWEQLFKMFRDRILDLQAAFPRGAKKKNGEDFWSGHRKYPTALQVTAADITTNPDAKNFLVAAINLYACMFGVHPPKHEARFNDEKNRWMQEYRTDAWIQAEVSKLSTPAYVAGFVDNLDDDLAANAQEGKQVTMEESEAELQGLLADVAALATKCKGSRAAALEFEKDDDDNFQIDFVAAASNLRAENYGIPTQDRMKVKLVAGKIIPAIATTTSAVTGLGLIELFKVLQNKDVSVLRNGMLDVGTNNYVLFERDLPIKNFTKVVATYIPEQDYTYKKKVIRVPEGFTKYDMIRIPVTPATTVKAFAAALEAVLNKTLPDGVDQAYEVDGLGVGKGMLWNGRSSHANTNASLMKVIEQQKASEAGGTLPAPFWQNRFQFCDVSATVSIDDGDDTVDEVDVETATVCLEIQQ

[3] = biological target: AMP-activated protein kinase, AMPK (Homo sapiens) (UniProt P54646+O43741+P54619+Q9UGJ0+Q9Y478+Q13131+Q9UGI9); test: AMP-dependent Kinase enzyme assay. An in vitro enzyme assay that detects ADP turnover that is directly proportional to AMPK activity. This uses naive AMPK that is activated during the assay with MK-8722; format: functional; conditions: 30 µM
[4] = biological target: Sialic acid-binding Ig-like lectin 9 (Homo sapiens) (UniProt Q9Y336); test: Hs-Siglec9 ALPHAscreen SOP 20170721; conditions: 10 µM
Trypanosoma cruzi = test: Trypanosoma cruzi phosphomannomutase and mannose-1-phosphate guanylyltransferase assay; format: functional; conditions: 10 µM
[5] = biological target: T2, Arginase-2, mitochondrial (Homo sapiens) (UniProt P78540); test: in vitro enzyme assay to detect the production of urea directly proportional to the activity of Arginase II; format: functional; conditions: 33.3 µM; further: in the data most compounds retested in dose-response had high values
T2 sequence (whole entry): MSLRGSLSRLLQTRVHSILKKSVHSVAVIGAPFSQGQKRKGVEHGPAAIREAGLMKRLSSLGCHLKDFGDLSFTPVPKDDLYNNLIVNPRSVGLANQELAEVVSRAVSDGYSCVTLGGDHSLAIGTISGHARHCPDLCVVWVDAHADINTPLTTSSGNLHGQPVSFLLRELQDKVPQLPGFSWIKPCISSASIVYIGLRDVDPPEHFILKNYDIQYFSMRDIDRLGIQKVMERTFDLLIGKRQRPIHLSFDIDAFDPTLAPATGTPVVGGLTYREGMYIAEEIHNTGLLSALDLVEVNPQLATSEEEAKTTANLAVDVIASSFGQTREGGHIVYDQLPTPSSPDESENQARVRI

[6] = biological target: T3, Proteasome subunit beta (Trypanosoma cruzi) (UniProt O96673); test: Trypanosoma cruzi proteasome chymotrypsin-like activity (TcProtChymo) assay.; further: in the data most compounds retested in dose-response had high values; format: functional; conditions: 9.37 µM
T3 sequence (whole entry): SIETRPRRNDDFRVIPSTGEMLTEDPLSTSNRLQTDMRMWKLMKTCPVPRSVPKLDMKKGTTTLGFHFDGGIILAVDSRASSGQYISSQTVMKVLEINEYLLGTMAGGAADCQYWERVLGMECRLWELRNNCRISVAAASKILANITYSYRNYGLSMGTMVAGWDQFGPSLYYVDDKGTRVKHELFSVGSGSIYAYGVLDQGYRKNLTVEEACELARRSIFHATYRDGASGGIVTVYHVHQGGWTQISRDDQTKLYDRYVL

Homo sapiens = species: Homo sapiens; test: To identify inhibition of the IFN signalling (Jak-Stat) pathway via expression of an eGFP reporter gene under the control of an IFN-stimulated response element (ISRE) containing MxA promoter.; format: functional; conditions: 30 µM
[7] = biological target: T4, Tyrosyl-tRNA synthetase, putative (Trypanosoma cruzi (strain CL Brener)) (UniProt Q4DSP6); test: Trypanosoma cruzi tyrosyl tRNA synthetase (TcYRS) _High Tyrosine SOP; format: functional; conditions: 30 µM; further: in the data most compounds retested in dose-response had high values
T4 sequence (whole entry): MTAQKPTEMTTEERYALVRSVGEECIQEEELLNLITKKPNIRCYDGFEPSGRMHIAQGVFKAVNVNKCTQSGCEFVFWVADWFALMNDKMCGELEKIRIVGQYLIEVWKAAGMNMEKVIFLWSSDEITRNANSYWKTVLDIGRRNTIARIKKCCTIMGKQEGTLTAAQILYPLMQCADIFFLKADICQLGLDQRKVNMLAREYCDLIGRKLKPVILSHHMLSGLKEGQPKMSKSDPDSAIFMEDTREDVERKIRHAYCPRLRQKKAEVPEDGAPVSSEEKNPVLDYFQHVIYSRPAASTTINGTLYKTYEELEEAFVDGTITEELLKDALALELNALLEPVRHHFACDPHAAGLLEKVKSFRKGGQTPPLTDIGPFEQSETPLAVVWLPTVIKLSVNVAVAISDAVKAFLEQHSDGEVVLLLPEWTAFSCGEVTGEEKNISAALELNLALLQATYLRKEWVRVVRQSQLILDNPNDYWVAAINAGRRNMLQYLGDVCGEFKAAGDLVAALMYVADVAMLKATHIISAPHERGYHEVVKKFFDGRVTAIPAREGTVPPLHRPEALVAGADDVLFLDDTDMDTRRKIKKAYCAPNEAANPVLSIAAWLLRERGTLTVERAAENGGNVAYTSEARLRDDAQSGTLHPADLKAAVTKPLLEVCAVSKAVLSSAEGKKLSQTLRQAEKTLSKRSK

[8] = biological target: T4, Tyrosyl-tRNA synthetase, putative (Trypanosoma cruzi (strain CL Brener)); test: Trypanosoma cruzi tyrosyl tRNA synthetase (TcYRS) SOP; format: functional; conditions: 30 µM
[9] = biological target: Chromo domain-containing protein 1 (Saccharomyces cerevisiae (strain ATCC 204508 / S288c) (Baker's yeast)) (UniProt P32657); test: ScCHD-1 Enzyme Inhibition Assay; format: functional; conditions: 30 µM; further: in the data most compounds retested in dose-response had high values
Chain of Chromo domain-containing protein 1 (Saccharomyces cerevisiae (strain ATCC 204508 / S288c) (Baker's yeast)) (P32657 whole entry, the tested form may be a part): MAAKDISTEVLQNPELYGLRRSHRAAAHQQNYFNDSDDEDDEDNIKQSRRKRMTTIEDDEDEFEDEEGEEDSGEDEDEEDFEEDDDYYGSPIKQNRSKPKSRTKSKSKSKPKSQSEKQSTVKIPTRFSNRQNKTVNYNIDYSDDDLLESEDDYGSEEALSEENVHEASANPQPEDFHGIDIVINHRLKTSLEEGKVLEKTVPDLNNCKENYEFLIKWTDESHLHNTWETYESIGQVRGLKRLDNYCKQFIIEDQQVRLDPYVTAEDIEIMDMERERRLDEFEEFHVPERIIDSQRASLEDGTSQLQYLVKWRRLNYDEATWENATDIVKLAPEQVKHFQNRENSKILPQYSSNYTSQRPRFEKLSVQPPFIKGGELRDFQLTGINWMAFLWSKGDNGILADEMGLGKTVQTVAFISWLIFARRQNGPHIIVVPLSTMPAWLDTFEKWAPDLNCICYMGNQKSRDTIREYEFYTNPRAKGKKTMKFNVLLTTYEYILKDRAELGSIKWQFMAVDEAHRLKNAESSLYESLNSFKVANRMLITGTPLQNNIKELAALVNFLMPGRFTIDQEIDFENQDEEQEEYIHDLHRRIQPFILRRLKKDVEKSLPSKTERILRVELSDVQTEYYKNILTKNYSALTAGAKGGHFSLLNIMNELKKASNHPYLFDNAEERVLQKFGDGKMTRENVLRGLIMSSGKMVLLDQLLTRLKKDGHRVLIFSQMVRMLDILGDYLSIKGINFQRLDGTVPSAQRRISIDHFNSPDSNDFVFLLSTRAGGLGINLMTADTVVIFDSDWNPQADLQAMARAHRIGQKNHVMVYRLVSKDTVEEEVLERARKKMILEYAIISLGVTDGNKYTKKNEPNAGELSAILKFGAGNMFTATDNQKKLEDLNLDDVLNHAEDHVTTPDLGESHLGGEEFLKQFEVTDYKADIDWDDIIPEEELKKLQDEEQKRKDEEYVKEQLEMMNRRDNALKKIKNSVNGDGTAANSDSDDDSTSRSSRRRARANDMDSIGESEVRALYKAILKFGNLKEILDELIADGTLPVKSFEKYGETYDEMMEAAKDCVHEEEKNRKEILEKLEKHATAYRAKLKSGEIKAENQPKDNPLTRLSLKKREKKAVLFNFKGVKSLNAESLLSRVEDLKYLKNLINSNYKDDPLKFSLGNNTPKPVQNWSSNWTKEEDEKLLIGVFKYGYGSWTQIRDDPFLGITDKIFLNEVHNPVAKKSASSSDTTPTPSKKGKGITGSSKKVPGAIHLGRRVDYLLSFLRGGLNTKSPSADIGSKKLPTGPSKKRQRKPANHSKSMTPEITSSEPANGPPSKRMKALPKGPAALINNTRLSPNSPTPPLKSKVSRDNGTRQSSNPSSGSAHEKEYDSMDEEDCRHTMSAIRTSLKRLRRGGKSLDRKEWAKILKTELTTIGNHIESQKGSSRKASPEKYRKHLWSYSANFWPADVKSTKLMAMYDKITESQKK

Chain of Protein translocase subunit SecA (Escherichia coli (strain K12)) (P10408 whole entry): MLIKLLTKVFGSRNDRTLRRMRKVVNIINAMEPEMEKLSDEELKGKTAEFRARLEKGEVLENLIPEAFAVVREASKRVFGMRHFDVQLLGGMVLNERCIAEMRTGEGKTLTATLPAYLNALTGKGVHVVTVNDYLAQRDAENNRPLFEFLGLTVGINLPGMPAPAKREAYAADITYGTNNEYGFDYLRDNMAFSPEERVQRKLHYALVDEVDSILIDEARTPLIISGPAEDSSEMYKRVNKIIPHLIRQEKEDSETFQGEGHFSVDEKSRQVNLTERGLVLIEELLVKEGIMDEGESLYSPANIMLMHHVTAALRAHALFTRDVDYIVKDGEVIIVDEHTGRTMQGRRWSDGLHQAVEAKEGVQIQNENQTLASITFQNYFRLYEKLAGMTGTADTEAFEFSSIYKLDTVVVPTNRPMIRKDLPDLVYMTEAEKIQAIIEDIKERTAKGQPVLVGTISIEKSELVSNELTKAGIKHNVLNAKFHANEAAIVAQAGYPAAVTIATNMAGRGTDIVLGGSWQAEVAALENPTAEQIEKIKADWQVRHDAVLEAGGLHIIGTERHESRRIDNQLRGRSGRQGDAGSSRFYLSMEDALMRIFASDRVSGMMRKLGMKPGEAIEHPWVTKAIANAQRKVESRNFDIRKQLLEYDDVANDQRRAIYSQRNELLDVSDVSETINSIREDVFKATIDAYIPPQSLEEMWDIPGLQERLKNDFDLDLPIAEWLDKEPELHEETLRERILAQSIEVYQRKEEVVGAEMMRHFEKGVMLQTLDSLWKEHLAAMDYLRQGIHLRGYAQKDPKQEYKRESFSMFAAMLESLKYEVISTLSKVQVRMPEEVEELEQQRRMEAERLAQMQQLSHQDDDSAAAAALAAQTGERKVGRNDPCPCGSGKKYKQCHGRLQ
Chain of Sialic acid-binding Ig-like lectin 9 (Homo sapiens) (Q9Y336 whole entry): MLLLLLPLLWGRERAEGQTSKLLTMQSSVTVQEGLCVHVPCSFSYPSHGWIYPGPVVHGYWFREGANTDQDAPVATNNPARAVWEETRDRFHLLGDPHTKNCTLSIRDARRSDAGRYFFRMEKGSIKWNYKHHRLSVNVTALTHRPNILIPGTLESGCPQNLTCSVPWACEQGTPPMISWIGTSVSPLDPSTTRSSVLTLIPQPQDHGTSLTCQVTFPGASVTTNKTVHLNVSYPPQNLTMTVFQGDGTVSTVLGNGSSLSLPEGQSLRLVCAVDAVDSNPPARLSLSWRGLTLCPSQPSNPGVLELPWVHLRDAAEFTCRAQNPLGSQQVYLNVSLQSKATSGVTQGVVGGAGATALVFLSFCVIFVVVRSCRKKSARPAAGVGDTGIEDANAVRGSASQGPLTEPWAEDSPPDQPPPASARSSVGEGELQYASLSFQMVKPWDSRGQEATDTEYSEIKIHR

Row | Structure (SMILES) | Percent Effect [1] [%] | Percent Effect [2] [%] | Percent Effect [3] [%] | Percent Effect [4] [%] | Percent Effect (Trypanosoma cruzi) [%] | Percent Effect [5] [%] | Percent Effect [6] [%] | Percent Effect (Homo sapiens) [%] | Percent Effect [7] [%] | Percent Effect [8] [%] | Percent Effect [9] [%]
1 | O=C(NC[C@]12COC[C@H]1CN(Cc1nccs1)C2)c1ccccc1 | -4.56 | 17.3 | -62.1 | 6.67 | 3.34 | -6.87 | 15.7 | 4.15 | 2.12 | 7.69 | -9.52
2 | Cn1ccnc1CN1CCCCC1Cn1cccn1 (stereo unspecified) | -4.99 | 3.8 | 0.666 | 3.72 | 0.718 | 0.215 | -1.03 | 4.51 | 6.25 | 10.1 | -20.8
3 | COc1ncccc1C(=O)NCC1Cc2ccccc2O1 (stereo unspecified) | -0.887 | 5.48 | 2.87 | 0.0975 | -1.76 | 1.36 | 21.3 | -1.66 | 4.3 | 12.5 | -7.46
4 | Cc1csc2nc3n(c(=O)c12)CCN(C(=O)c1ccncc1)CC3 | -6.48 | 20.3 | 7.17 | -3.24 | 1.78 | -2.09 | 9.83 | 12.7 | 2.15 | 11.7 | -13.5
5 | CCCS(=O)(=O)N1C[C@H]2OC(=O)N(CCc3cccc(Cl)c3)[C@H]2C1 | -5.06 | 2.67 | -2.35 | -2.36 | -3.21 | -2.08 | 5.93 | 16.4 | -0.546 | 3.7 | -2.16
6 | CN1CCN(C2CCN(CCOc3ccc(F)cc3)CC2)C1=O | -8.87 | 2.6 | 0.436 | -4 | -3.18 | -0.356 | 4.05 | 37.8 | 0 | 0 | -7.75
